From PubChem BioAssay (NCATS) come the findings set out here.

Results filed as inconclusive are left out. The source made the active and inactive calls. Unless noted, calls follow the shape of the dose curve; as a rule, active = well fitted curve in the direction sought with a large enough effect; inconclusive = small, poorly fitted or top-dose-only effect, or another doubt; inactive = no such curve, though single readings can be large; an effect the other way counts as inactive or inconclusive.

Experiment [1] in a line: Primary qHTS for inhibitors of La Crosse Virus (LACV) - induced cell death in SH-SY5Y cells (AID 1508616).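 Also: top concentration of the series differs between compounds; 0% = infected DMSO wells and 100% = uninfected DMSO wells; higher means more rescue of cells from virus-induced death.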 The essentials: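 SH-SY5Y, 6000 cells/well; cpd via pin tool in DMSO; LACV 0.01 MOI; 6 d 37C 5% CO2; ATPLite, 5 min RT; luminescence normalized to ±virus DMSO controls.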
(In general: qHTS replaces the single test concentration by a dilution series.)

In experiment [2] the target is Calcium and integrin-binding protein 1 (Homo sapiens) (UniProt Q99828). The experiment is described as follows: Primary qHTS for Identification of Calcium Integrin Binding Protein 1 (CIB1) Competitor (AID 1508620). Also: potency is read from the fitted curve at half-maximal effect.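 As to activity change, negative = inhibition: GST tagged CIB1 binding a fluorescein labelled alphaIIb integrin peptide tracer; top concentration of the series differs between compounds; % is scaled to controls: 0 for no effect and ±100 for the full control effect.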 The essentials: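 CIB1-GST (1 uM final) and compound incubated 15 min at room temperature before adding FITC-alphaIIb peptide tracer (100 nM final). Competition for binding read by fluorescence polarization (ex 480, em 540) after another 15 min at room temperature.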
Sequence of Calcium and integrin-binding protein 1 (Homo sapiens) (Q99828 whole entry, looked up): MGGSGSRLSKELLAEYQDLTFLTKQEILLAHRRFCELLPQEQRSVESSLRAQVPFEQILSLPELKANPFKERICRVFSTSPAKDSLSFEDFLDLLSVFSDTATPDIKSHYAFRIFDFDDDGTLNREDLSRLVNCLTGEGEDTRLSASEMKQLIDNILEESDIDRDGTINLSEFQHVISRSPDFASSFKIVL

A short description of experiment [3]: Primary qHTS for small molecule stabilizers of the endoplasmic reticulum resident proteome: Secreted ER Calcium Modulated Protein (SERCaMP) assay (AID 1508630). Also: % is scaled to controls: 0 for no effect and ±100 for the full control effect. The method in brief:
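The SH-SY5Y reporter protocol was run at 3 concentrations up to 38.3 uM (primary) or 11 concentrations (follow-up): 16 h compound, 100 nM thapsigargin for 4 h, then extracellular luciferase luminescence.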

Experiment [4] can be described thus: A High-Content qHTS Against Drug Library for the Identification of Small Molecules that Inhibit DYT1 Early Onset Primary Dystonia-Associated Cell Pathology (AID 1645839; calls by dose curve). The essentials: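 High-content imaging quantified EGFP-TorsinA mislocalization in HEK293-derived cells inducibly expressing DYT1 mutant torsinA, after 48 h exposure to compound given together with tetracycline induction. Cell count served as a toxicity channel alongside %pathology.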

The target in experiment [5] is Cytochrome P450 2D6 (Homo sapiens) (UniProt P10635). In words: Cytochrome P450 family 2 subfamily D member 6 (CYP2D6) small molecule antagonists: luciferase biochemical (cell-free) qHTS assay (AID 1645840; active = well fitted curve in the direction sought with a large enough effect in the repeat runs; an effect the other way counts as inactive or inconclusive; also: nearly all actives have a fitted effect of over 55% in size; also: potency is read from the fitted curve at half-maximal effect; as to activity change, negative = inhibition: % is scaled to controls: 0 for no effect and ±100 for the full control effect). The essentials:
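P450-Glo CYP2D6 system: proluciferin substrate converted by enzyme to luciferin, read by luminescence proportional to activity. Enzyme-substrate mix with compound 10 min at room temperature, then NADPH regeneration 1 h before detection reagent.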

The target in experiment [6] is Cytochrome P450 2C9 (Homo sapiens) (UniProt P11712). In words: Cytochrome P450 family 2 subfamily C member 9 (CYP2C9) small molecule antagonists: luciferase biochemical (cell-free) qHTS assay (AID 1645842; active = well fitted curve in the direction sought with a large enough effect in the repeat runs; an effect the other way counts as inactive or inconclusive; also: nearly all actives have a fitted effect of over 55% in size; also: potency is read from the fitted curve at half-maximal effect). The method in brief:
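P450-Glo CYP2C9 system: proluciferin substrate with enzyme in mix containing 0.4% BSA, 10 min at room temperature, then NADPH regeneration solution added and incubated 1 h at 37C. Detection reagent stopped reaction; luminescence read after 20 min as RLU.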

The nature of experiment [7]: Primary qHTS to identify inhibitors of SARS-CoV-2 cell entry (AID 1645846; calls by dose curve; also: nearly all actives have a fitted effect of over 45% in size; also: potency is read from the fitted curve at half-maximal effect). The note with it: activity change, negative = inhibition: at 57.1 µM (top of the series) unless noted. The method in brief:
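Inhibition of spike-mediated entry was scored in human ACE2-transfected Expi293F cells. Particles were MLV-pseudotyped with Wuhan-Hu-1 S carrying a 19-aa C-terminal deletion; signal was luciferase after two days, scaled between spike PP and fusion-protein-free PP.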

The next experiment concerns the target Papain (Carica papaya) (UniProt P00784). The experiment is described as follows: Primary qHTS assay for inhibitors of the protease papain (AID 1645873).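 Also: papain turnover of Z-FR-AMC read as the AMC fluorescence gain over 10 min; % is scaled to controls: 0 for no effect and ±100 for the full control effect.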
Experiment [8] can be described thus: Counterscreen qHTS for small molecule stabilizers of the endoplasmic reticulum resident proteome: GLuc-NoTag assay (AID 1508627).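 Also: 0% = thapsigargin alone and -100% = DMSO vehicle control.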 The method in brief:
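Counterscreen line: SH-SY5Y-GLuc-NoTag cells, treated with compound 19 hr before a 4 hr, 100 nM thapsigargin calcium depletion. Secreted Gaussia luciferase in the medium was measured by luminescence after coelenterazine was added (0.07x final), with cells unlysed.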
(A counterscreen serves to expose hits that act by an unwanted route or on another target.)

The nature of experiment [9]: Confirmatory qHTS for small molecule stabilizers of the endoplasmic reticulum resident proteome: Secreted ER Calcium Modulated Protein (SERCaMP) assay (AID 1508628). Also: potency is read from the fitted curve at half-maximal effect; nearly all actives have a fitted effect of over 40% in size. The method in brief:
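Reporter secretion upon ER calcium depletion (100 nM thapsigargin, 4 h, 37C) is measured as medium luminescence with coelenterazine, after 16 h compound pretreatment of SH-SY5Y-GLuc-SERCaMP cells; primary at three concentrations up to 38.3 uM, follow-up at 11 (up to 76.6 uM).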

Experiment [10] in a line: Cytotoxicity counterscreen for inhibitors of SARS-CoV-2 cell entry (AID 1645845; calls by dose curve; also: nearly all actives have a fitted effect of over 50% in size; also: potency is read from the fitted curve at half-maximal effect). The essentials:
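ATP-content luminescence (ATPLite 1step, 15 min RT) read after 48 h compound exposure of Expi293F cells stably expressing human ACE2; normalized to cells-only wells and media-only wells.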

Experiment [11] addresses Calcium and integrin-binding protein 1 (Homo sapiens) (UniProt Q99828). In words: Confirmatory qHTS for Identification of Calcium Integrin Binding Protein 1 (CIB1) Competitor (AID 1508617). Also: % is scaled to controls: 0 for no effect and ±100 for the full control effect; nearly all actives have a fitted effect of over 65% in size. The method in brief: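 Fluorescence polarization competition: CIB1-GST (1 uM final) in 5 mM HEPES pH 7.4, 125 mM NaCl, 5 mM CaCl2, 0.01% Tween20 preincubated 15 min RT with compound (up to 114 uM), then FITC-alphaIIb peptide (100 nM) added, 15 min RT.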

Experiment [12] is described as follows: VSVG counterscreen qHTS to identify inhibitors of SARS-CoV-2 cell entry (AID 1645847; calls by dose curve; also: potency is read from the fitted curve at half-maximal effect; nearly all actives have a fitted effect of over 65% in size). The method in brief:
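Luminescence from a luciferase reporter, normalised to bald particle and VSV-G pseudotyped particle wells, is the read-out. Cells are HEK293 expressing human ACE2, exposed to compound 1 h before a 48 h particle infection at 37 °C.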

In experiment [13] the target is Cytochrome P450 3A4 (Homo sapiens) (UniProt P08684). The experiment is described as follows: Cytochrome P450 family 3 subfamily A member 4 (CYP3A4) small molecule antagonists: luciferase qHTS assay (AID 1645841; active = well fitted curve in the direction sought with a large enough effect in the repeat runs; an effect the other way counts as inactive or inconclusive; also: nearly all actives have a fitted effect of over 45% in size). The essentials:
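Luminescent CYP3A4 activity readout: compounds plus enzyme-substrate mix 10 min at room temperature, reaction started with NADPH regenerating system for 1 h, stopped with detection reagent, read after 20 min. Ketoconazole served as control.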

Sequence of Papain (Carica papaya) (P00784 whole entry, looked up): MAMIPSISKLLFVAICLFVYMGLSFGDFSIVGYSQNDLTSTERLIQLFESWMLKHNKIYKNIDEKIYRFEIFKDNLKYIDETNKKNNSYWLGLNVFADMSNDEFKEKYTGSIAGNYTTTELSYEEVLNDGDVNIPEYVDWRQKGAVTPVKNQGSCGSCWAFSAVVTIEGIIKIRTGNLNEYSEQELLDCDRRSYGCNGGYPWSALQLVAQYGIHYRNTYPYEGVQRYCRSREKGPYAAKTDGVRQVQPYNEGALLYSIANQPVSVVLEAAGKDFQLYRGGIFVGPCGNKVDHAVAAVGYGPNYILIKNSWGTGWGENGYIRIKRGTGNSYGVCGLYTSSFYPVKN
Sequence of Cytochrome P450 2C9 (Homo sapiens) (P11712 whole entry, looked up): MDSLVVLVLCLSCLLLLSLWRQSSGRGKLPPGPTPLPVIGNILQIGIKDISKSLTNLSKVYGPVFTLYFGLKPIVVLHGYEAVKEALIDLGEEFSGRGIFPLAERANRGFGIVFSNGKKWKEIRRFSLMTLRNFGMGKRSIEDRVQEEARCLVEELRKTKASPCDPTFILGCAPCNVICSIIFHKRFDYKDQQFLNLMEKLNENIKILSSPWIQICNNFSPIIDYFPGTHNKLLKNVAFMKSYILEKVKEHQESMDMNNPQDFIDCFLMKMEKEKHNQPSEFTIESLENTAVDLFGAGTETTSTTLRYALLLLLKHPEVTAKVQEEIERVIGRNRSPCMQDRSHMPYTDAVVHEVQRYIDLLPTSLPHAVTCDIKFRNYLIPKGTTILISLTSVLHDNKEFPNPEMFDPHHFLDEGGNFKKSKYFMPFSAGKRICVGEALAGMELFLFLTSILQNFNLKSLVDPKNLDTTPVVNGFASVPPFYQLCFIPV
Sequence of Cytochrome P450 2D6 (Homo sapiens) (P10635 whole entry, looked up): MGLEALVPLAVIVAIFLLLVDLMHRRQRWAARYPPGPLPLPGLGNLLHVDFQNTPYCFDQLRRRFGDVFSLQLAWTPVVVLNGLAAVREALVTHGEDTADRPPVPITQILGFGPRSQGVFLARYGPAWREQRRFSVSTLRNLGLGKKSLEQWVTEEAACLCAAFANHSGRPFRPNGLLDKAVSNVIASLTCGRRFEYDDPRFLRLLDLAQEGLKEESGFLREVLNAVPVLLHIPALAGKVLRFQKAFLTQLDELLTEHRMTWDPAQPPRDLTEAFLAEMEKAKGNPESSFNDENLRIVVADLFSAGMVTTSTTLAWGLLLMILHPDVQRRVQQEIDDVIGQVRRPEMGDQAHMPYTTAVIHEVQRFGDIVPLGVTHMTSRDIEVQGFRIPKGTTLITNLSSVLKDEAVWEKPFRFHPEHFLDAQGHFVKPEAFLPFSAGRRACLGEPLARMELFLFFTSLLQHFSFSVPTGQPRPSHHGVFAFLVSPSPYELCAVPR
Sequence of Cytochrome P450 3A4 (Homo sapiens) (P08684 whole entry, looked up): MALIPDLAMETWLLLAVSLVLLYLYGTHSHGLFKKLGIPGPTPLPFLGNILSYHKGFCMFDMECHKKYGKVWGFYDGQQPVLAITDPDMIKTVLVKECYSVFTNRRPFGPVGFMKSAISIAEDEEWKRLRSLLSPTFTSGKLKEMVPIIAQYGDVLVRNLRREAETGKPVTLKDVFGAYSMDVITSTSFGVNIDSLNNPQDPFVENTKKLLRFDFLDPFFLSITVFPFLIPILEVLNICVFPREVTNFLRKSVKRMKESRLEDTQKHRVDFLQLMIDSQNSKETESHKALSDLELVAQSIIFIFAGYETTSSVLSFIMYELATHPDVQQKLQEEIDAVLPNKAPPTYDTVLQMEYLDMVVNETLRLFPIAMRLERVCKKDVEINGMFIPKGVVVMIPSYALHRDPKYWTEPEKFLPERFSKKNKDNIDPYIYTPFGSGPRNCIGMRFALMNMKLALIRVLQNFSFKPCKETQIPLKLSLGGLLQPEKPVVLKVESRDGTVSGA

With `NCCc1cc(O)c(O)cc1O`, the Potency entry in experiment [1], in experiment [2], in [4], in experiment [5] and in experiment [6] was “inactive” throughout. The result in experiment [3] was inactive.
Turning to `COc1ccc(C(=O)c2c(C)n(CCN3CCOCC3)c3ccccc23)cc1`, the Potency result in experiment [1], in experiment [2] and in experiment [4] was “inactive” in each case. In addition, the result in experiment [3] was inactive. For the same molecule, the Potency in [5] was 12.3 µM (active); in experiment [6] it was 5.49 µM (active); in experiment [7] it was 31.6 µM (active).
Regarding `O=C1NCN(c2ccccc2)C12CCN(CC1COc3ccccc3O1)CC2` (stereo not drawn), the Potency entry (in experiment [1]; in experiment [2]; in experiment [4]; with Papain (Carica papaya)) was “inactive” each time. The result in [3] was inactive. Further, the Potency in [5] is 0.0245 µM (active); in experiment [6], 6.17 µM (active).
Regarding `CC1OC(C)OC(C)O1` (stereo not drawn), the Potency result in experiment [1], in [2], in [4], in experiment [5] and in experiment [6] was “inactive” each time. Further, the outcome in experiment [3] was inactive.
As to `O=C(NC(O)C(Cl)(Cl)Cl)NC(O)C(Cl)(Cl)Cl` (stereo not drawn), the Potency result in experiment [1], in [2], in experiment [4], in [5] and in [6] was “inactive” throughout. For the same molecule, the outcome in experiment [3] was inactive.
For the molecule `C[C@@H](NCCCc1cccc(C(F)(F)F)c1)c1cccc2ccccc12`, the Potency in [7] was 20 µM (active).
Consider `CCC(=O)C(CC(C)N(C)C)(c1ccccc1)c1ccccc1` (stereo not drawn), for which the Potency entry in experiment [2], in experiment [8] and in [6] was “inactive” throughout. Further, the Potency is 35.5 µM (active) in experiment [9] and 0.898 µM (active) in experiment [5].
On to `CN(C)CCN(C)CCc1ccc(Cl)c(Cl)c1`, for which the Potency entry in [2] and in experiment [10] was “inactive” each time. Further, the outcome in [3] was inactive.
For `COc1cc([C@@H]2c3cc4c(cc3[C@H](O)[C@H]3COC(=O)[C@H]23)OCO4)cc(OC)c1OC`, in experiment [7], the activity change, negative = inhibition was -79.7%.
For `COc1ccc2c(c1OC)CN1CCc3cc4c(cc3C1C2)OCO4` (stereo not drawn), the Potency entry in [1], in experiment [2] and in experiment [4] was “inactive” throughout. Also, the figures for the Potency in experiment [5] and in [6] were 0.0309 µM (active) and 19.5 µM (active), respectively.
`CC[C@@H](CO)NC(=O)[C@@H]1C=C2c3cccc4c3c(cn4C)C[C@H]2N(C)C1`: the result in [11] and in experiment [3] was inactive. The Potency in [2] is 44.7 µM (active); in experiment [5], 12.3 µM (active). The Potency result (in experiment [4]; with Papain (Carica papaya)) was “inactive” in each case.
On to `CCc1nc(N)nc(N)c1-c1ccc(Cl)cc1`, for which the Potency in experiment [10] is 14.1 µM (active).
For `COc1c(C)c2c(c(O)c1C/C=C(\C)CCC(=O)OCCN1CCOCC1)C(=O)OC2`, the Potency result in [10] is “inactive”. For the same molecule, the activity change, negative = inhibition in experiment [7] is -45.8%. Besides, the Potency in experiment [12] was 0.429 µM (active).
Take `COc1ccccc1N1CCNCC1`: the Potency result (in experiment [1]; in experiment [4]; in experiment [5]; in [6]; with Papain (Carica papaya)) was “inactive” each time. Further, the result in experiment [3] and in experiment [13] was inactive.
`COC1(CS(=O)c2ccccc2)CCN(CCc2c[nH]c3ccc(F)cc23)CC1` (stereo not drawn): the Potency entry in [2] and in [10] was “inactive” each time. The outcome in experiment [3] was inactive.
Take `Cn1ccc2cc3c(cc21)CCN3C(=O)Nc1cccnc1`: the Potency result in [10] is “inactive”. Further, the activity change, negative = inhibition in [7] was -18.3%.
`CO[C@@H](C(=O)N1Cc2[nH]nc(NC(=O)c3ccc(N4CCN(C)CC4)cc3)c2C1)c1ccccc1`: the Potency entry in experiment [10] is “inactive”.
For the molecule `Cc1cc(SCc2sc(-c3ccc(C(F)(F)F)c(F)c3)nc2C)ccc1OCC(=O)O`, the Potency result in experiment [2], in experiment [10] and in [7] was “inactive” throughout. In addition, the outcome in [3] was inactive.
On to `COC[C@H]1OC(=O)c2coc3c2[C@@]1(C)C1=C(C3=O)C2CCC(=O)[C@@]2(C)C[C@H]1OC(C)=O` (stereo partly drawn), for which the Potency entry (in experiment [1]; with Papain (Carica papaya)) was “inactive” throughout. Also, the result in experiment [3] was inactive. Also, the activity change, negative = inhibition in experiment [7] was 3.38%.
